# Source: PubChem BioAssay
# Unmarked numbers belong to inactive results. Activity calls are given as the source filed them.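 The calls were made as follows: active = inhibition over a set limit, the all-compound mean plus 3 SD, in both replicate runs; inconclusive = over that limit in just one replicate run; inactive = at or under that limit in both runs.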
# Assay: inhibitors of the yeast RAM network, pilot screen, dse1pr::URA3 reporter, 5-FOA selection (AID 869);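 also: 0% = DMSO wells with no growth and 100% = 10 µM 1-NA-PP1 with full growth; RAM network block rescues cells from 5-FOA so hits raise OD615 growth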
# Details: S. cerevisiae dse1pr::URA3 5-FOA growth, OD615, 2 d; at 10 µM; stronger effect = higher value; strain carries analog-sensitive mutant Cbk1 kinase
row,Structure (SMILES),inhibition
1,COC(=O)c1ccsc1NC(=O)C1=COCCO1,0.91%
2,CC(=O)Oc1c(Cl)c(N2CCOCC2)c(OC(C)=O)c2ccccc12,-0.75%
3,Cc1ccc2nc(N3CCOCC3)c3nncn3c2c1,0.915%
4,CC(C)n1c(C(O)c2ccccc2)nc2ccccc21 (stereo not given),1.4%
5,C=CCNC(=O)c1cnc2n(c1=O)CCS2,1.68%
6,COc1ccc(-c2nnc3ccc(SCC(=O)N4CCCC4)nn23)cc1,1.44%
7,Cn1c(Cn2c(=O)sc3ccccc32)nnc1SCC(=O)NCCc1ccccc1,2.5%
8,CC(C)OCCCNC(=O)c1cc2c(=O)n(C)c3ccccc3c2n1C,0.185%
9,Cc1cc(-n2nc(C)cc2C)nc(NS(=O)(=O)c2ccccc2)n1,2.98%
10,COC(=O)c1ccc(C2C(C(=O)Nc3ccc(C)cc3C)=C(C)Nc3ncnn32)cc1 (stereo not given),2.46%
11,O=C(CC1NCCNC1=O)OCCCc1ccccc1 (stereo not given),1.09%
12,CCOC(=O)Nc1ccc2c(c1)N(C(=O)N(CC)CC)c1ccccc1CC2,2.9%
13,O=C(CSc1nnc2sc3ccccc3n12)NCc1ccc2c(c1)OCO2,0.245%
14,Cc1nc2sc(C(c3ccc(C(C)C)cc3)N3CCN(CCO)CC3)c(O)n2n1 (stereo not given),1.58%
15,CCOC(=O)c1ccc(NC(=O)CCC(=O)OC)cc1,1.98%
16,CC(=NCCc1ccccc1)C1=C(O)CSC1=O,0.97%
17,COC(=O)CN1C(=O)C(O)(CC(=O)c2ccc(Br)cc2)c2ccccc21 (stereo not given),0.785%
18,Cn1c(=O)c2c(SCC(=O)NCc3ccco3)nc(CC(C)(C)C)nc2n(C)c1=O,0.775%
19,CCn1c(C2CC(=O)N(c3cc(C)cc(C)c3)C2)nc2ccccc21 (stereo not given),1.13%
20,CCN(CC)CCCN1C(=O)C(O)=C(C(=O)c2ccc(C)o2)C1c1cccs1 (stereo not given),2.01%

row,Structure (SMILES),inhibition
1,CCN(CC)S(=O)(=O)c1ccc(S(=O)(=O)N2CCN(CCC#N)CC2)cc1,1.38%
2,CN(Cc1ccccc1)S(=O)(=O)c1ccc2[nH]c(=O)oc2c1,0.425%
3,Cc1c(C(=O)NCc2ccc3c(c2)OCO3)sc2nc(-c3ccccc3)cn12,3.05%
4,CC(=O)c1ccc(C(=O)Nc2ccc(N3CCOCC3)cc2)cc1,0.45%
5,C=CCn1c(CSc2nc3ccccc3s2)nnc1SCC(=O)OCC,-0.335%
6,Cn1c(=O)[nH]c(=O)c2c1nc(NC1CCCCC1)n2CCO,1.19%
7,Cc1cc(NC(=O)NC2(C(F)(F)F)Oc3ccc(Cl)cc3O2)no1 (stereo not given),3.26%
8,O=C(CCc1nc2ccccc2[nH]1)N1CCN(C(=O)c2ccco2)CC1,0.87%
9,COc1ccccc1-c1coc2cc(O)cc(O)c2c1=O,0.26%
10,Cn1c(=O)c2c(SCC(=O)N3CCN(c4ccccc4)CC3)nc(C3CC3)nc2n(C)c1=O,3.71%
11,CCC(C)NC(=O)c1cnc2n(c1=O)CCS2 (stereo not given),1.18%
12,Cc1cccc(CSc2nnc(Cn3c(=O)sc4ccccc43)n2C)c1,-0.065%
13,COC(=O)NCC(c1cccnc1)N1CCN(c2ccccc2F)CC1 (stereo not given),1.66%
14,COCCn1c(=O)[nH]c2cc(C(=O)NC3CCCCCC3)ccc2c1=O,6.66% (active)
15,O=C(c1ccc2nc(N3CCOCC3)sc2c1)N1CCN(C(=O)c2ccco2)CC1,0.86%
16,COc1ccc(CCNC(=O)c2cc3ccccn3n2)c(OC)c1OC,1.92%
17,Cc1nc2ccc(S(=O)(=O)NC(C(=O)NCc3ccco3)C(C)C)cc2s1 (stereo not given),0.895%
18,CCOC(=O)c1c(C)oc2cc(Br)c(OC(C)C(=O)OCC)cc12 (stereo not given),1.76%
19,Cc1cc(SCC(=O)c2ccccc2)n2nc(C)nc2n1,2.91%
20,COc1ccccc1NC(=O)CSc1nc2ncccc2[nH]1,0.975%
